PubChem BioAssay

Key:
[1] = test system: Human papillomavirus type 1a protein E7 (residues 44-93); assay: HPV1a E7 fragment binders on microarrays, primary screen, biochemical, small-molecule microarray, residues 44-93, 635 nm fluorescence (AID 1108); settings: small-molecule microarray binding, fluorescence 635 nm; higher = more signal;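 also: E7 fragment applied at 1 µg/mL in TBST for 1 h at 4 C; score combines spot fluorescence with its signal to noise ratio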
[2] = modulators of HCV replicon luciferase signal, primary screen, HCV replication inhibitor project, Huh7 cells, luciferase reporter (AID 1109); settings: 48 h, higher = more signal;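 also: huh7 hepatoma cells harbouring a luciferase neomycin HCV replicon reporter; luciferase luminescence as measure of HCV replicon replication; test concentration not given here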
[3] = biological target: Left-right determination factor 2 (Homo sapiens) (UniProt O00292); assay: LEFTY2 binders on small-molecule microarrays, primary screen, biochemical, small-molecule microarray, 635 nm fluorescence scan (AID 1110); settings: LEFTY2 binding, higher = more signal
[4] = biological target: Calmodulin-1 (Homo sapiens) (UniProt P0DP23); assay: CALM1 binders on microarrays, EGTA buffer, profiling panel, biochemical, small-molecule microarray, Cy5-labelled CALM1 (AID 1111); settings: Cy5-CALM1 binding fluorescence, higher = more signal;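 also: labelled calmodulin applied in Tris saline Tween buffer holding calcium plus EGTA and DTT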
[5] = biological target: Calmodulin-1 (Homo sapiens) (UniProt P0DP23); assay: calcium-bound CALM1 binders on microarrays, profiling panel, artefact control for SMM control-protein annotation, biochemical, small-molecule microarray, Cy5-labelled CALM1, plus calcium (AID 1112); settings: Cy5-CALM1 binding fluorescence, higher = more signal;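 also: score merges spot fluorescence with signal to noise from triplicate slides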
[6] = small-molecule microarray binders of probe aWnt5a, primary screen, biochemical, biotinylated probe, 635/667 nm fluorescence (AID 1113); settings: higher = more signal;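 also: score merges 667 nm fluorescence intensity with signal-to-noise per printed feature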
[7] = small-molecule microarray binders of probe aShh, primary screen, biochemical, biotinylated probe, 635/667 nm fluorescence (AID 1114); settings: higher = more signal;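 also: probe is biotin-labelled aShh protein from a stem cell growth factor screen; measures binding of labelled protein to compounds printed on the slide; score merges feature fluorescence at 667 nm with signal-to-noise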
[8] = small-molecule microarray binders of probe aNog, primary screen, biochemical, biotinylated probe, 635/667 nm fluorescence (AID 1115); settings: higher = more signal;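 also: probe is biotinylated aNog protein used at 0.15 µg/mL for 1 h at 4 C; z-score combines 667 nm fluorescence of each spot with its signal to noise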
[9] = biological target: Torsin-1A-interacting protein 1 (Homo sapiens) (UniProt Q5JTV8); assay: LAP1 binders from COS7 cell lysate, primary screen, small-molecule microarray, 635/667 nm fluorescence (AID 1116); settings: COS7-hLAP1 lysate binding, 635 nm fluorescence, higher = more signal
[10] = biological target: Alpha-bungarotoxin (Bungarus multicinctus) (UniProt P60615); assay: alpha-bungarotoxin binders on microarray, profiling panel, artefact control for SMM control protein annotation, biochemical, small-molecule microarray, Alexa647 label, 635/667 nm fluorescence (AID 1117); settings: alpha-BTX-A647 binding fluorescence, higher = more signal
Sequence of Alpha-bungarotoxin (Bungarus multicinctus) (P60615 whole entry, looked up): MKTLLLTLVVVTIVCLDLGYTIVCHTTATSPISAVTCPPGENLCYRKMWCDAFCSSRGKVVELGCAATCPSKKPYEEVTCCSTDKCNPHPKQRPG

Sequence of Torsin-1A-interacting protein 1 (Homo sapiens) (Q5JTV8 whole entry, looked up): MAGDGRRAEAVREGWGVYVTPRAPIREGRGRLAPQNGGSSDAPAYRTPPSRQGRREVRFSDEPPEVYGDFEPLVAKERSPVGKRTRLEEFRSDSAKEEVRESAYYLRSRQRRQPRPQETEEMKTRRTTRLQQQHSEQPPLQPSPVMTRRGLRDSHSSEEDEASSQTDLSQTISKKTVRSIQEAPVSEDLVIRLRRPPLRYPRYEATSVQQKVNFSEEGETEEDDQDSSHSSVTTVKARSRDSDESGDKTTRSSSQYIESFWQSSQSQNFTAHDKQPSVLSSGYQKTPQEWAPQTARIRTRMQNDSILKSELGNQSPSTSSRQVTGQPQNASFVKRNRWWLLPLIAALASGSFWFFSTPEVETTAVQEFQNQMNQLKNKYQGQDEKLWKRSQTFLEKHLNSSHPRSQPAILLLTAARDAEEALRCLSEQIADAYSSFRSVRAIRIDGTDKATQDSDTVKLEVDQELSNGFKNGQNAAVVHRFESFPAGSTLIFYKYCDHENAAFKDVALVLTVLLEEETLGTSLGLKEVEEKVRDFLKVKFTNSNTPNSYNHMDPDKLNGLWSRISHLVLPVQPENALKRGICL
Sequence of Left-right determination factor 2 (Homo sapiens) (O00292 whole entry, looked up): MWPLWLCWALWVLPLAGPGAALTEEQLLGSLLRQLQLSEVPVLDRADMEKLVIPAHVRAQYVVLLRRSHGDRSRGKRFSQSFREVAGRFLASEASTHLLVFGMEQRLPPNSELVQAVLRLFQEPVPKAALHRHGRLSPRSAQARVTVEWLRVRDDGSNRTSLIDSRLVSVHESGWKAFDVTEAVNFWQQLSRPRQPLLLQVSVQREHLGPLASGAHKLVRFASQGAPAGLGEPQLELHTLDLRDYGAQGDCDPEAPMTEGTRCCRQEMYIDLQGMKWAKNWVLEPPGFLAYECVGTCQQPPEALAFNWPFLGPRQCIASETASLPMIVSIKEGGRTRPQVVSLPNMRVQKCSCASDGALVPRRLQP

SMILES	composite z-score [1]	z-score [2]	composite z-score [3]	composite z-score [4]	composite z-score [5]	composite z-score [6]	composite z-score [7]	composite z-score [8]	composite z-score [9]	composite z-score [10]
C=CCNC(=O)[C@H]1[C@@H]2C(=O)O[C@@H](c3ccccc3)[C@@H](c3ccccc3)N2[C@@H](c2ccccc2OCCO)[C@]12C(=O)Nc1ccc(C#CC3=CCCCC3)cc12	1.12	-3.52	0.531	0.904	-0.321	-0.1	0.0588	0.163	0.358	0.99
[N-]=[N+]=NCc1ccccc1C[C@]1(C(=O)N2CCOCC2)N=C(c2ccc(OCCCO)cc2)O[C@H]1c1ccccc1N=[N+]=[N-]	1.44	-2.21	0.536	1.14	0.792	0.0873	0.385	0.49	1.73	1.14
COCCOC(=O)N1C(=O)[C@@]2(c3cc(C#Cc4ccc(OC)cc4)ccc31)[C@H](C(N)=O)[C@H]1C(=O)O[C@H](c3ccccc3)[C@H](c3ccccc3)N1[C@@H]2c1ccccc1OCCO	1.33	-1.49	0.738	2.22	0.618	-0.0134	-0.0988	0.168	2.3	2.97
COc1ccc([Si](C)(C)[C@H]2[C@H](CC(=O)N3Cc4ccccc4C[C@H]3CO)O[C@@]3(C(=O)N(Cc4ccc(N5CCC5=O)cc4)c4ccccc43)[C@@H]2C)cc1	1.37	-3.99	1.22	1.02	-0.89	0.0158	-0.144	1.65	1.45	0.548
COCCn1c(C(=O)N2CCCC2)cc2c1C[C@H]1CN(C(=O)c3ccccc3)[C@@](Cc3ccc(F)cc3)(C(=O)OC)[C@@H]21	1.43	-1.42	-0.0638	2.41	0.954	0.402	0.636	-0.489	2.88	0.476
COCCOC(=O)N1C(=O)[C@@]2(c3cc(C#CCCO)ccc31)[C@H](c1ccc(OCCO)cc1)N1[C@H](c3ccccc3)[C@H](c3ccccc3)OC(=O)[C@H]1[C@@H]2C(=O)N1CCN(c2ncccn2)CC1	1.37	-1.46	0.781	1.33	-0.243	-0.131	-0.0035	-0.483	0.398	0.582
COc1ccc(C(=O)Nc2cccc(CN3C(=O)[C@]4(O[C@H](CCO)[C@@H]([Si](C)(C)c5ccc(OC)cc5)[C@@H]4C)c4ccccc43)c2)cc1	1.28	-5.16	0.442	0.123	0.0559	0.0194	-0.133	0.6	0.603	0.805
O=C1O[C@H](c2ccccc2)[C@H](c2ccccc2)N2[C@H]1[C@@H](C(=O)O)[C@]1(C(=O)Nc3ccc(C#CCCO)cc31)[C@H]2c1ccc(O)cc1	-0.038	0.101	-0.603	0.415	0.869	0.0044	-0.0324	1.08	0.846	0.0639
